From PubChem BioAssay (NCATS)
Records with an inconclusive call do not appear. Unmarked numbers belong to inactive results. Activity calls are given as the source filed them. Calls follow the shape of the dose curve; as a rule, active = well fitted inhibition curve with a large enough effect; inconclusive = small, poorly fitted or top-dose-only effect; inactive = flat fitted curve, though single readings scatter.
% is scaled to controls: 0 for no effect and ±100 for the full control effect; potency is read from the fitted curve at half-maximal effect.

The molecules below were run on MCC-26 (assay: qHTS assay to identify novel small-molecules to repurpose for Merkel cell carcinoma treatment (AID 1296009; also: nearly all actives have a fitted effect of over 60% in size)). Conditions: MCC and control cell lines, CellTiter-Glo viability, 72 h; series mostly up to 46 µM; activity change, negative = cytotoxicity: at the top concentration.
Summary of the method: (§1)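 Luminescence from CellTiter-Glo, read 10 min after addition at room temperature, reported viability following a 72 hr, 37 degree celsius treatment with NPC or MIPE compounds in titration; values normalized to plate controls.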
In the case of `CCCCCCCc1ccc(CCc2cccc(O)c2C(=O)O)cc1`, the “activity change, negative = cytotoxicity” value is reported as -8.48%.
With `COCCNCCCn1c(C(=O)CF)c(-c2ccc(C)cc2)c2c(N)ncnc21` the “activity change, negative = cytotoxicity” value was -3.62%.
`COc1cc(F)c(F)c(Nc2ccc(I)cc2F)c1NS(=O)(=O)C1(C[C@H](O)CO)CC1` was tested, and the “activity change, negative = cytotoxicity” value was -8.58%.
`COc1cc(Oc2ccnc3cc(OC)c(OC)cc23)ccc1NC(=O)NC(C)c1nccs1` (stereo not drawn) was tested, and the “activity change, negative = cytotoxicity” value was -12.2%.
With `CCOC(=O)N[C@@H]1CC[C@@H]2[C@@H](C1)C[C@H]1C(=O)O[C@H](C)[C@H]1[C@@H]2C=Cc1ccc(-c2cccc(F)c2)cn1` the “activity change, negative = cytotoxicity” value was -18.1%.
For `OCCC#Cc1nc(-c2ccc(F)cc2)c(-c2ccncc2)n1CCCc1ccccc1`, the “activity change, negative = cytotoxicity” value was -1.74%.
For `Cc1ccc(NC(=O)c2cccc(C(C)(C)C#N)c2)cc1Nc1ccc2ncn(C)c(=O)c2c1`, the “activity change, negative = cytotoxicity” value was -14%.
For `c1ccc(-c2nn3c(c2-c2ccnc4cc(OCCN5CCOCC5)ccc24)CCC3)nc1`, the “activity change, negative = cytotoxicity” value was 9.36%.
For `CN(C)c1ccc(C2Nc3ccc4ccccc4c3C3=C2C(=O)CC(C)(C)C3)cc1Br` (stereo not drawn), the “activity change, negative = cytotoxicity” value was -18.1%.
`Nc1nccc(-c2ccc3noc(-c4ccc(Cl)cc4)c3c2)n1` was tested, and the “activity change, negative = cytotoxicity” value was -4.94%.
In the case of `NC(=O)c1ccc(-c2nc(-c3ccc4c(c3)OCCO4)c(-c3ccccn3)[nH]2)cc1`, the “activity change, negative = cytotoxicity” value is reported as 7.02%.
With `O=C(C1CC1)N1CC[C@@H](Cn2c(-c3ccc(-c4ccc5occc5c4)cc3)nc3cnccc32)C1` the “activity change, negative = cytotoxicity” value was -6.46%.
`Cc1c(CCOc2ccc(C(=O)O)cc2)c2cc(Cl)ccc2n1C(c1ccccc1)c1ccccc1` was tested, and the “activity change, negative = cytotoxicity” value was -5.04%.
With `CN(C)c1ccc(Nc2nc(N)n(C(=O)c3c(F)cccc3F)n2)cc1` the “activity change, negative = cytotoxicity” value was -17.4%.
`CCOC(=O)C1=C[C@]2(CC)CCCN3CCc4c(n1c1ccccc41)[C@@H]32` was tested, and the Potency was “inactive”.
With `CC(C)(C)OC(=O)CN(Cc1ccc(Cl)cc1)Cc1ccc([N+](=O)[O-])s1` the “activity change, negative = cytotoxicity” value was -0.649%.
In the case of `Cn1c(=O)c(F)c(Nc2ccc(I)cc2F)c2c(=O)n(C[C@@H](O)CO)cnc21`, the “activity change, negative = cytotoxicity” value is reported as -17.7%.
With `Nc1ncnc2nc(-c3ccc(N4CCOCC4)nc3)cc(-c3cccc(Br)c3)c12` the “activity change, negative = cytotoxicity” value was 4.07%.
With `Nc1cccc(S(=O)(=O)N2CCCN(S(=O)(=O)c3ccc4c(c3)OCCO4)CC2)c1` the “activity change, negative = cytotoxicity” value was -6.7%.
With `CCn1cc(C(=O)O)c(=O)c2cc(F)c(N3CCNC(C)C3)c(F)c21` (stereo not drawn) the Potency was “inactive”.

The molecules below were run on MKL-1 in the same assay as above. Conditions: MCC and control cell lines, CellTiter-Glo viability, 72 h; series mostly up to 46 µM; activity change, negative = cytotoxicity: at the top concentration.
Summary of the method: as §1
With `CCCCCCCc1ccc(CCc2cccc(O)c2C(=O)O)cc1` the “activity change, negative = cytotoxicity” value was -2.38%.
For `COCCNCCCn1c(C(=O)CF)c(-c2ccc(C)cc2)c2c(N)ncnc21`, the “activity change, negative = cytotoxicity” value was 9.47%.
In the case of `COc1cc(F)c(F)c(Nc2ccc(I)cc2F)c1NS(=O)(=O)C1(C[C@H](O)CO)CC1`, the “activity change, negative = cytotoxicity” value is reported as -1.97%.
With `COc1cc(Oc2ccnc3cc(OC)c(OC)cc23)ccc1NC(=O)NC(C)c1nccs1` (stereo not drawn) the “activity change, negative = cytotoxicity” value was -2.17%.
For `CCOC(=O)N[C@@H]1CC[C@@H]2[C@@H](C1)C[C@H]1C(=O)O[C@H](C)[C@H]1[C@@H]2C=Cc1ccc(-c2cccc(F)c2)cn1`, the “activity change, negative = cytotoxicity” value was -12%.
In the case of `OCCC#Cc1nc(-c2ccc(F)cc2)c(-c2ccncc2)n1CCCc1ccccc1`, the “activity change, negative = cytotoxicity” value is reported as -19.2%.
In the case of `Cc1ccc(NC(=O)c2cccc(C(C)(C)C#N)c2)cc1Nc1ccc2ncn(C)c(=O)c2c1`, the “activity change, negative = cytotoxicity” value is reported as -11.4%.
For `c1ccc(-c2nn3c(c2-c2ccnc4cc(OCCN5CCOCC5)ccc24)CCC3)nc1`, the “activity change, negative = cytotoxicity” value was -8.3%.
For `O=S(=O)(N=Cc1c(O)ccc2ccccc12)c1cccs1`, the “activity change, negative = cytotoxicity” value was 2.72%.
For `O=C(C=Cc1ccc(/C=C/C(=O)Nc2ccc(C3=NCCN3)cc2)cc1)Nc1ccc(C2=NCCN2)cc1`, the “activity change, negative = cytotoxicity” value was 2.31%.
`Cc1cccc(-c2nn(C(=S)Nc3ccccc3)cc2-c2ccnc3ccccc23)n1` was tested, and the “activity change, negative = cytotoxicity” value was -3.01%.
In the case of `COc1ccc2nc(S(=O)Cc3ncc(C)c(OC)c3C)[nH]c2c1` (stereo not drawn), the Potency is reported as “inactive”.
In the case of `CC(C)C[C@H](NC(=O)[C@@H](O)[C@H](N)Cc1ccccc1)C(=O)O`, the “activity change, negative = cytotoxicity” value is reported as -14%.
With `CN(C)c1ccc(C2Nc3ccc4ccccc4c3C3=C2C(=O)CC(C)(C)C3)cc1Br` (stereo not drawn) the “activity change, negative = cytotoxicity” value was -7.11%.
With `COc1cc2nccc(Oc3ccc(NC(=O)NC4CC4)c(Cl)c3)c2cc1C(N)=O` the Potency was 2640 nM (active).
`CCc1cc(Nc2nccc(-c3c(-c4ccc(OC)c(C(=O)Nc5c(F)cccc5F)c4)nc4ccccn34)n2)c(OC)cc1N1CCC(N2CCN(S(C)(=O)=O)CC2)CC1` was tested, and the “activity change, negative = cytotoxicity” value was -16.8%.
For `Nc1nccc(-c2ccc3noc(-c4ccc(Cl)cc4)c3c2)n1`, the “activity change, negative = cytotoxicity” value was -0.97%.
With `NC(=O)c1ccc(-c2nc(-c3ccc4c(c3)OCCO4)c(-c3ccccn3)[nH]2)cc1` the “activity change, negative = cytotoxicity” value was -7.19%.
`O=C(C1CC1)N1CC[C@@H](Cn2c(-c3ccc(-c4ccc5occc5c4)cc3)nc3cnccc32)C1` was tested, and the “activity change, negative = cytotoxicity” value was 6.88%.
For `Cc1c(CCOc2ccc(C(=O)O)cc2)c2cc(Cl)ccc2n1C(c1ccccc1)c1ccccc1`, the “activity change, negative = cytotoxicity” value was -1.38%.
`CCOC(=O)C1=C[C@]2(CC)CCCN3CCc4c(n1c1ccccc41)[C@@H]32` was tested, and the “activity change, negative = cytotoxicity” value was -6.69%.
With `CC(C)(C)OC(=O)CN(Cc1ccc(Cl)cc1)Cc1ccc([N+](=O)[O-])s1` the “activity change, negative = cytotoxicity” value was -10.3%.
With `Cn1c(=O)c(F)c(Nc2ccc(I)cc2F)c2c(=O)n(C[C@@H](O)CO)cnc21` the “activity change, negative = cytotoxicity” value was -0.213%.
`Nc1ncnc2nc(-c3ccc(N4CCOCC4)nc3)cc(-c3cccc(Br)c3)c12` was tested, and the “activity change, negative = cytotoxicity” value was -6.75%.
With `Nc1cccc(S(=O)(=O)N2CCCN(S(=O)(=O)c3ccc4c(c3)OCCO4)CC2)c1` the “activity change, negative = cytotoxicity” value was -1.1%.
With `CCn1cc(C(=O)O)c(=O)c2cc(F)c(N3CCNC(C)C3)c(F)c21` (stereo not drawn) the Potency was “inactive”.
For `COc1ccc2c3n(c(=NC(=O)c4cccnc4)nc2c1OC)CCN3`, the “activity change, negative = cytotoxicity” value was 4.56%.
In the case of `CCOc1cc(N2CCC(O)CC2)ccc1Nc1ncc2c(n1)N(C)c1ccccc1C(=O)N2C`, the Potency is reported as 3320 nM (active).
